The source of these data is PubChem BioAssay.

Structures are written as SMILES. Records with an inconclusive call do not appear. For part of these data: Entries with a potency or affinity are not part of this list. The source made the active and inactive calls.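 Rule for the calls, unless noted: active = at least 20% inhibition of 6-phosphogluconate dehydrogenase activity; inactive = the rest.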

A short description of assay [1]: P. berghei load reduction in hepatocytes – cell-based, HepG2, luciferase luminescence, HepG2 viability, primary screen (AID 624349; in the data active = parasite load remaining mostly below about 12%, no sharp cut-off; inactive = mostly above about 10%;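 note: 100% = mean of DMSO negative control wells on the same plate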). The following applies: P. berghei liver stage in HepG2, luciferase luminescence, concentration not given here; parasite load remaining: stronger effect = lower value; viability: measured here: HepG2 viability without parasites.
Assay [2] addresses 6-phosphogluconate dehydrogenase, decarboxylating (Homo sapiens) (UniProt P52209). Kind of assay: inhibition of human phosphogluconate dehydrogenase – biochemical, recombinant enzyme, NADPH absorbance, primary screen (AID 1159550). The following applies: recombinant 6PGD, NADPH absorbance 341 nm; at 10 µM; stronger effect = higher value.
Assay [3] in a line: viability loss with induced miR-34 in A549 – imaging, A549 dox-inducible miR-34, nuclei and caspase counts, primary screen (AID 1347080;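 active = compounds whose cell count with miR-34 switched on is under 0.7 times the count with it off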). The following applies: A549 miR-34 inducible, Hoechst nuclei count, 48 h.
In assay [4] the target is Mitogen-activated protein kinase 7 (Homo sapiens) (UniProt Q13164). Kind of assay: Gal4-ERK5 driven luciferase induction – cell-based, HTS, primary screen (AID 1508626;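 active = luciferase signal above three times the same-plate solvent-only control wells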;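 note: luciferase driven by Gal4-ERK5 fusion binding five Gal4 sites before minimal TATA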). The following applies: HeLa Gal4-ERK5 transactivation, 18 h, at 5 µM, stronger effect = higher value.
Assay [5] can be described thus: blockers of polyQ-driven CASP3 activation – cell-based (AID 1583). The following applies: polyglutamine-induced caspase-3 activation, cell assay; stronger effect = higher value;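 tested at 10 µM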.
Assay [6] in a line: yeast 75Q aggregation reduction – 75Q-TubU reporter (AID 1593). The following applies: Yeast 75Q polyglutamine aggregation reporter.
A short description of assay [7]: restoration of touch response, mutant HTT neurons – whole organism, C. elegans mechanosensory neurons, N-terminal huntingtin (AID 1599). The settings on record: C. elegans polyQ-huntingtin mechanosensory neurons, stronger effect = higher value.
Assay [8] in a line: blockers of cytochrome c efflux from mitochondria – biochemical, purified mitochondria (AID 1603).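 Note: mouse liver mitochondria challenged with calcium chloride; signal normalized to the plate average as 100%.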 The settings on record: stronger effect = lower value.
Assay [9] can be described thus: polyglutamine aggregate formation blockers (AID 1604). The following applies: polyglutamine-induced protein aggregation inhibition assay; stronger effect = higher value; tested at 2.5 µM.
Assay [10] is described as follows: glutamate transport activators, MN-1 cells, MN-1 cell line (AID 1612).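 Note: tested at 1 µM final; 0% = mean of DMSO vehicle wells on each plate; positive means more glutamate uptake than control and negative means less.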 The following applies: MN-1 motor neuron cells, stronger effect = higher value.
A short description of assay [11]: GFP-Q80 aggregate reduction, neuronal-like cells, cell-based, NGF-treated PC12, GFPQ80 (AID 1614).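 Note: lower means fewer inclusions and 0 means no inclusions at all.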 The settings on record: PC12 NGF-treated GFP-polyQ80 inclusion reduction.
Assay [12] is described as follows: 75Q-TubH aggregate inhibition, S. cerevisiae, yeast (AID 1616). The settings on record: S. cerevisiae 75Q-TubH polyglutamine aggregation suppression; stronger effect = higher value.
Assay [13] addresses ATP-dependent translocase ABCB1 (Homo sapiens) (UniProt P08183). Kind of assay: P-glycoprotein substrate transport blockade – cell-based (AID 377; in the data active = fluorescence slope change above about 50%). The settings on record: MDR1-expressing cells, fluorescent substrate accumulation slope; stronger effect = higher value; concentration not given here.
Assay [14] in a line: antimalarial activity against Dd2 strain (AID 2302;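 active = growth inhibition above 50% at the single 2 µM test dose, taken to imply half-maximal potency below 2 µM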;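 note: 0% = DMSO untreated growth and 100% = chloroquine plus artemisinin killed control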). The settings on record: P. falciparum Dd2 in RBCs, LDH growth readout, 72 h; at 2 µM; stronger effect = higher value.
Assay [15] in a line: human hepatoma cell viability loss – ATP luminescence, cytotoxicity control for P. falciparum antimalarial project, primary screen (AID 2303;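 active = inhibition above 50%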;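 note: 0% = DMSO wells and 100% = digitonin-killed cells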). The following applies: HepG2 viability, 24-48 h, at 10 µM, stronger effect = higher value.
In assay [16] the target is L-lactate dehydrogenase (Plasmodium falciparum (isolate CDC / Honduras)) (UniProt Q27743). The assay is described as follows: PfLDH activity inhibition – cell lysate, 3D7 strain, counter-screen for P. falciparum growth inhibition project (AID 2304; call rule not given here;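 note: 0% = vehicle and 100% = reference inhibitor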). The following applies: P. falciparum 3D7 crude extract, LDH APAD/NBT absorbance; at 2 µM; stronger effect = higher value. On the technique in general: Counterscreens check selectivity or assay interference.

The target in assay [17] is Calcium-dependent protein kinase 1 (Plasmodium falciparum (isolate 3D7)) (UniProt P62344). The assay is described as follows: PfCDPK1 kinase inhibitors, biochemical, TCAMS library (AID 1159585; cut-off not given, nearly all actives have IC50 up to about 0.98 µM;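 note: inhibitors leave more ATP so luminescence rises with inhibition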). The following applies: recombinant PfCDPK1, Kinase-Glo ATP depletion luminescence. Background: In Kinase-Glo more light means more ATP remaining.
In assay [18] the target is Plasmodium falciparum protein kinase 6 (PK6, PF3D7_1337100) (UniProt Q8IDW1). The assay is described as follows: PfPK6 kinase inhibitors, biochemical, TCAMS library (AID 1159586; call rule not given here). The settings on record: recombinant PfPK6, Kinase-Glo ATP depletion luminescence.
For assay [19], the target named is Protein kinase 7 (PK7), Plasmodium falciparum 3D7 (PF3D7_0213400) (UniProt Q7YTF7). The assay is described as follows: inhibition of Plasmodium PK7 catalytic activity – biochemical, TCAMS antimalarial set, Kinase-Glo luminescence (AID 1159587; call rule not given here). The following applies: recombinant PfPK7, Kinase-Glo ATP depletion luminescence.
The target of assay [20] is Calcium-dependent protein kinase 4 (Plasmodium falciparum (isolate 3D7)) (UniProt Q8IBS5). Kind of assay: PfCDPK4 kinase inhibitors, biochemical, TCAMS library (AID 1159588; cut-off not given, nearly all actives have IC50 up to about 0.91 µM). The settings on record: recombinant PfCDPK4, Kinase-Glo ATP depletion luminescence.
The nature of assay [21]: compounds altering viability of human ES cells (AID 493140; call rule not given here;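 note: cells exposed to compounds for four days before counting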). The settings on record: human embryonic stem cell survival screen; stronger effect = higher value.
Setting [22] is: measured here: relative caspase fold change +Dox/-Dox.
[23] abbreviates: measured here: total cells with miR-34 induction, stronger effect = lower value.
Setting [24] is: measured here: total cells without miR-34 induction.

6-phosphogluconate dehydrogenase, decarboxylating (Homo sapiens), sequence (P52209 whole entry, looked up): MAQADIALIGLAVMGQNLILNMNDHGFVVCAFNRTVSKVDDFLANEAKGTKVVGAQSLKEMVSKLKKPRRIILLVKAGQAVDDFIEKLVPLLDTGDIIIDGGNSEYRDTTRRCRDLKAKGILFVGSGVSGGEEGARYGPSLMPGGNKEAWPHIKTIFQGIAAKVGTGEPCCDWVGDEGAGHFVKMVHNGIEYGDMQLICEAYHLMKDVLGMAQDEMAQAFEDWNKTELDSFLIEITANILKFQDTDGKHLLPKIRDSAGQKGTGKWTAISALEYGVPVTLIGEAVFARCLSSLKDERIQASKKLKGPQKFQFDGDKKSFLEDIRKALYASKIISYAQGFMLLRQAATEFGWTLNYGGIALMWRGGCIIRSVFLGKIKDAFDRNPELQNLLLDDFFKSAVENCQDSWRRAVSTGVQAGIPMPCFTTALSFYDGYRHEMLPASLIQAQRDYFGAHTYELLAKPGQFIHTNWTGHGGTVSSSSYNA
Mitogen-activated protein kinase 7 (Homo sapiens), sequence (Q13164 whole entry, looked up, the tested form may be a part): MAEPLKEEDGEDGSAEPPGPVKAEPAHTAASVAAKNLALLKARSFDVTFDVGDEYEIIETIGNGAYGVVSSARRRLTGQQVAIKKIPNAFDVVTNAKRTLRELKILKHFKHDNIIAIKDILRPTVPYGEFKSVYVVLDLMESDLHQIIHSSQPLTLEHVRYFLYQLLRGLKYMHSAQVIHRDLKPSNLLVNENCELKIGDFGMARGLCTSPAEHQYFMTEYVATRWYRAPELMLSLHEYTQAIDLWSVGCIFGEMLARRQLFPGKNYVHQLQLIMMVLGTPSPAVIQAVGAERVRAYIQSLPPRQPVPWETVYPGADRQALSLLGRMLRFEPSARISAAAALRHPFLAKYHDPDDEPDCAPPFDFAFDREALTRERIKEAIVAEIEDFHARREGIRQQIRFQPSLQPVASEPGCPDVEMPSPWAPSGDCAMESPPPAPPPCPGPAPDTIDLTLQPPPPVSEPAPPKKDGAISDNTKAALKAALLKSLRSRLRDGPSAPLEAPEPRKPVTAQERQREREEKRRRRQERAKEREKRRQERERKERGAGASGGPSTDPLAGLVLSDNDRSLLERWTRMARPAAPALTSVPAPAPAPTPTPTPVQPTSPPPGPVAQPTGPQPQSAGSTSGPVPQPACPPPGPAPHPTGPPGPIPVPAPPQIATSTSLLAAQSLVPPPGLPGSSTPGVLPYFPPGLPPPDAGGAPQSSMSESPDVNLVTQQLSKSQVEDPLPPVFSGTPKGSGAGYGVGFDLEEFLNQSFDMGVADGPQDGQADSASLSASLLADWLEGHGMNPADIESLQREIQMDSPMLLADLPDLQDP
ATP-dependent translocase ABCB1 (Homo sapiens), sequence (P08183 whole entry, looked up): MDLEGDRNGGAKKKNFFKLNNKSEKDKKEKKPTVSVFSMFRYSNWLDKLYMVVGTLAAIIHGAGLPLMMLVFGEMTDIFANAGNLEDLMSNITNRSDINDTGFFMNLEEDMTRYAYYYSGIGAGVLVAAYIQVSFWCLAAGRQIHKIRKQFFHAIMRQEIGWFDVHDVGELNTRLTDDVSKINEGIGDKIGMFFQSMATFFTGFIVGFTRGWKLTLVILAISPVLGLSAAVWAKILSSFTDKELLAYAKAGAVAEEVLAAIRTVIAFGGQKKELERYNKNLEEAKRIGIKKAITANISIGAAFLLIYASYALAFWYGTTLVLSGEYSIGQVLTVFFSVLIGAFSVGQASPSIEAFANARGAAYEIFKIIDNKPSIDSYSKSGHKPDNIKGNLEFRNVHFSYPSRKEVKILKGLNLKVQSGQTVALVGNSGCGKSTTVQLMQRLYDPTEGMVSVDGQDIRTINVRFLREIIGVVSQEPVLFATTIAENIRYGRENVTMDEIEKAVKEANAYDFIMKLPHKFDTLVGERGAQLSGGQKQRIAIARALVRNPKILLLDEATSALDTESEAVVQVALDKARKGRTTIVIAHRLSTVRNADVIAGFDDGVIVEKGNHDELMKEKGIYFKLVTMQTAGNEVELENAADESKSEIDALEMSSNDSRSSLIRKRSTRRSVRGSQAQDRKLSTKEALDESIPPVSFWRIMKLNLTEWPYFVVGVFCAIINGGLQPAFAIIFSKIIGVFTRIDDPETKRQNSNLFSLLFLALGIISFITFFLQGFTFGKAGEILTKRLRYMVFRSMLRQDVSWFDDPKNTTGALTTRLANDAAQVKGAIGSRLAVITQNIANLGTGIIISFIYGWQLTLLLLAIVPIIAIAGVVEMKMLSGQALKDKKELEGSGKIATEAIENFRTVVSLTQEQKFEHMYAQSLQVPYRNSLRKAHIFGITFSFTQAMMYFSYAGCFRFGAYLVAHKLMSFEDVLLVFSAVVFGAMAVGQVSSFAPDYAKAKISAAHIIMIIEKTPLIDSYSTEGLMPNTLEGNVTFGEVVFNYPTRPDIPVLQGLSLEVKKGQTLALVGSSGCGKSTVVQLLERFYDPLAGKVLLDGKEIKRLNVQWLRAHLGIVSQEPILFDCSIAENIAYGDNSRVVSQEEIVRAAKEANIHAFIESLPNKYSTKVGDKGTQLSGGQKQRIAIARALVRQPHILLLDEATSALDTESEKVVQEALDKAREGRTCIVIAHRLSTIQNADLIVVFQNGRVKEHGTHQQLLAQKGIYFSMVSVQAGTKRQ
Protein kinase 7 (PK7), Plasmodium falciparum 3D7 (PF3D7_0213400), sequence (Q7YTF7 1-343): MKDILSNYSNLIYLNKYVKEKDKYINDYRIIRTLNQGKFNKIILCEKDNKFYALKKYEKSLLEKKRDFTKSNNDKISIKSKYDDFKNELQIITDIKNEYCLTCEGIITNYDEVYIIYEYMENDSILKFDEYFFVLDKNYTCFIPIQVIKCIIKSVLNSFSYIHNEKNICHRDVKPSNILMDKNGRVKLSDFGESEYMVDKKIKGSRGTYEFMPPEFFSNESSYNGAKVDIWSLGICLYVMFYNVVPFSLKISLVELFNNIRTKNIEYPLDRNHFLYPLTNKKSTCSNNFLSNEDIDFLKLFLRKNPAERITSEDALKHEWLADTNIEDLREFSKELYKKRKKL
Calcium-dependent protein kinase 4 (Plasmodium falciparum (isolate 3D7)), sequence (Q8IBS5 whole entry, looked up): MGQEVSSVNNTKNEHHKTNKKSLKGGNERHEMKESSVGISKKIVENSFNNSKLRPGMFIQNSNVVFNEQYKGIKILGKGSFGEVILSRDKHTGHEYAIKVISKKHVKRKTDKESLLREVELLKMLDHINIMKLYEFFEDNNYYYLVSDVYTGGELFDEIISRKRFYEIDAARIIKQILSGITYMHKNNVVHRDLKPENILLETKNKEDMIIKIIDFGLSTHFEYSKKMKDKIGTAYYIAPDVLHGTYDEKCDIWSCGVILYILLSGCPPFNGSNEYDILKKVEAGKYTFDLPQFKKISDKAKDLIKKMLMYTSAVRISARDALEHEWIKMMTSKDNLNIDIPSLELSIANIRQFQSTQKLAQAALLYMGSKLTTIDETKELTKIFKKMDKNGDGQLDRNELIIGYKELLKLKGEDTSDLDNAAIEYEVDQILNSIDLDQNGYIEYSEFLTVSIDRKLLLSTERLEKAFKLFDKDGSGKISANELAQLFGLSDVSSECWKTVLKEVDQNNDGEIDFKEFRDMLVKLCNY
L-lactate dehydrogenase (Plasmodium falciparum (isolate CDC / Honduras)), sequence (Q27743 whole entry, looked up): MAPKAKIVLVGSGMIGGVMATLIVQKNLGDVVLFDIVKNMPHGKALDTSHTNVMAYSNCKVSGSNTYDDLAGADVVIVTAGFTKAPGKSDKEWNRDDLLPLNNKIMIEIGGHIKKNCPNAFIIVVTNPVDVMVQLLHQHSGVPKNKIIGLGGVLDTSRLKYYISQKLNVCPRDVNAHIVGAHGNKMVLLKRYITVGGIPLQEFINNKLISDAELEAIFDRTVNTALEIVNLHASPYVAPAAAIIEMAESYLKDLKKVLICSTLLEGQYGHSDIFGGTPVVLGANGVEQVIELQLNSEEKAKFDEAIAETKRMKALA
Calcium-dependent protein kinase 1 (Plasmodium falciparum (isolate 3D7)), sequence (P62344 whole entry, looked up): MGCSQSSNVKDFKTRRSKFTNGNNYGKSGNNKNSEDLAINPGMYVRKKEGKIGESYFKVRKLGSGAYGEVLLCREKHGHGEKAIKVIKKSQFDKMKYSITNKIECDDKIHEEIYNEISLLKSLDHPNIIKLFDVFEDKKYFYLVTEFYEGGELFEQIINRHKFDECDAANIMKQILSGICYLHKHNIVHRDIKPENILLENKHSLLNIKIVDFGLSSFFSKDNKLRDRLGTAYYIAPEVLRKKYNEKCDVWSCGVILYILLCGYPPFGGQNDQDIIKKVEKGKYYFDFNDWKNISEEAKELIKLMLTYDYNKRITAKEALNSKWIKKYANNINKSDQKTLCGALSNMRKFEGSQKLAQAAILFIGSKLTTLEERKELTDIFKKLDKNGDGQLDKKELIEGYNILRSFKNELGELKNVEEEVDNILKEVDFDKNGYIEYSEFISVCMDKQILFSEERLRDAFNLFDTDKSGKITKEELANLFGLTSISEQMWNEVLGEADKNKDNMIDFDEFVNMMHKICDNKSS
Plasmodium falciparum protein kinase 6 (PK6, PF3D7_1337100), sequence (Q8IDW1 1-305): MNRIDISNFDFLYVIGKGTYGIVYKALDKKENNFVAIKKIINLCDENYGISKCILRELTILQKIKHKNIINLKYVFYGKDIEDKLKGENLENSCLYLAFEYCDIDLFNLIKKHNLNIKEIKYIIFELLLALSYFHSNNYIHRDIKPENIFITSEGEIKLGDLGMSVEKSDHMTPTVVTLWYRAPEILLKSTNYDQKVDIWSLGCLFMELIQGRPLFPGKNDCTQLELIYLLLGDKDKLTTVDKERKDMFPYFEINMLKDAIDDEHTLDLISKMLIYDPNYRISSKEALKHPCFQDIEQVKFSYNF

Usually viability stands for a read-out of living cells in per cent, often relative to untreated cells. As a reminder, the inhibition is the relative decrease from the control value, in per cent. Take `C[C@@H]1CC[C@@]2(NC1)O[C@H]1C[C@H]3[C@@H]4CC=C5C[C@@H](O)CC[C@]5(C)[C@H]4CC[C@]3(C)[C@H]1[C@@H]2C`: the parasite load remaining in assay [1] is 86.7% (inactive). Moreover, the viability in assay [1] was found to be 95.9%. For the same compound, the inhibition in [2] is 11.8% (inactive). Further, the fold change was 0.905 (inactive) in assay [3] (stronger effect = lower value) and 1.06 in assay [3] (setting [22]). For the same compound, the values for the cell count in assay [3] (setting [23]) and in assay [3] (setting [24]) were 9310 and 10300, respectively. In assay [4], the luciferase signal is 48 AU (inactive).
Turning to `CC(C)CC(NC(=O)C(Cc1ccccc1)NC(=O)CNC(=O)CNC(=O)C(N)Cc1ccc(O)cc1)C(=O)O` (stereo not drawn), the inhibition was -1.79% in [5] and 11% (inactive) in assay [2]. The score in assay [6] is 1.42. Besides, the rescue above control in assay [7] is 3.43. Moreover, the cytochrome c release ratio in assay [8] was determined as 0.97. In assay [9], the inhibition of aggregation turned out to be 27.9%. Besides, in assay [10], the glutamate uptake change turned out to be 12.5%. The compound further came in with an inclusion score in assay [11] of 2. This compound also registered an aggregation suppression score in assay [12] of 1.27.
With `CNC(=O)Oc1cccc2c1OC(C)(C)C2`, the inhibition in assay [2] was -14.7% (inactive). Besides, the luciferase signal in [4] is 44 AU (inactive).
`COc1cc2c(cc1O)C[C@H]1c3c(cc(O)c(OC)c3-2)CCN1C`: the fluorescence slope change in assay [13] is 14.6% (inactive). In addition, the parasite load remaining in [1] is 91.1% (inactive). Further, the viability in assay [1] is 118%. For the same compound, the inhibition in assay [2] is 3.02% (inactive). The fold change in [3] (stronger effect = lower value, cell number ratio, induced over uninduced) was 0.885 (inactive); in assay [3] (setting [22]), 1.54. The cell count is 8000 in assay [3] (setting [23]) and 9040 in assay [3] (setting [24]). In assay [4], the luciferase signal was 56 AU (inactive).
On to `O=C1CCCC2C3CC(CN12)C1CCCCN1C3` (stereo not drawn), for which, in assay [2], the inhibition was -2.75% (inactive). In addition, the luciferase signal in [4] was 60 AU (inactive).
For the compound `C=CC12CCN(CC1)C(C(O)c1ccnc3ccc(OC)cc13)C2` (stereo not drawn), in assay [14], the growth inhibition is 72% (active). For the same compound, the inhibition in assay [15] is -6% (inactive); in [16] it was -9% (inactive). For the same compound, the result in [17], in [18], in [19] and in assay [20] was inactive.
For the compound `CN1Cc2c(ccc3c2OCO3)[C@@H]2[C@H]1c1cc3c(cc1C[C@@H]2O)OCO3`, the fluorescence slope change in assay [13] was 54.5% (active). Moreover, the survival in assay [21] is 0.417 (inactive). Further, in assay [1], the parasite load remaining was 92.6% (inactive) and the viability is 77.6%. For the same compound, the inhibition in assay [2] was 7.55% (inactive).
On to `CC(=O)[O-].CC(=O)[O-].[Cd+2]`, for which the inhibition in [2] was 6.37% (inactive). For the same compound, in assay [4], the luciferase signal is 740 AU (inactive).
For the compound `CC1CC(Cl)CCC1C(=O)OC(C)(C)C` (stereo not drawn), in assay [2], the inhibition was -3.82% (inactive). For the same compound, the luciferase signal in assay [4] is 40 AU (inactive).
With `CC[C@@H](C)C(=O)O[C@H]1[C@H](O)[C@H]2[C@@H](CN3C[C@@H](C)CC[C@H]3[C@@]2(C)O)[C@@H]2C[C@]34O[C@]5(O)[C@@H](OC(=O)[C@@](C)(O)CC)CC[C@@]3(C)[C@@H]5[C@@H](OC(C)=O)[C@@H](OC(C)=O)[C@H]4[C@@]21O`, the inhibition in [2] was -7.64% (inactive). Further, the luciferase signal in assay [4] was 108 AU (inactive).
